Measurements published in the supplement of paper PMC10849652.
Targets with a hit are over-represented here; the source holds about 7,900 in all. About 0.6% of all pairs of compound and target were hits. Unmarked numbers belong to inactive results.

Assays:
Test in all cases: log2 fold change, soluble protein after heating vs DMSO (PISA); higher = thermal stabilisation; K562 cells, 10 uM, 30 min; active = over 0.2 and 3.5 SD of the protein, either way, in both replicates (recomputed)
[1] = compound: C1=CC=C(C=C1)[C@H](COC2=CC3=C(C=C2)NC(=O)N3)NC(=O)C4=CC=CN(C4=O)CC5=CC(=C(C=C5)F)F
Summary of the method: (§1)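 Soluble protein was quantified by TMTpro 16plex LC-MS/MS after channel sums were equalised. It was obtained as the supernatant after 21,000xg for 90 min from pooled aliquots of K562 cells (2×10^6 cells/mL, 10 μM compound, 30 min) heated for 3 min across 48°C-58°C and extracted in PBS with 0.5% NP-40 at 4°C. Thermal stability values are relative to control samples and come from duplicates. They are given as log2 fold changes.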

[2] = compound: CC1=C(SC2=C1C(=N[C@H](C3=NN=C(N32)C)CC(=O)N)C4=CC=C(C=C4)Cl)C
Summary of the method: as §1

[3] = compound: CC1=C2C(=CC=C1)N=C(N(C2=O)C3=CC=CC=C3C)CN4C=NC5=C(N=CN=C54)N
Summary of the method: as §1

[4] = compound: Cc1sc2c(c1C)C(c1ccc(Cl)cc1)=N[C@@H](CC(=O)OC(C)(C)C)c1nnc(C)n1-2
Summary of the method: as §1

[5] = compound: c1ccc([C@@H]2C[C@H]2NC2CCNCC2)cc1
Summary of the method: as §1

Sequence of UniProt P27708 (P27708 whole entry, looked up): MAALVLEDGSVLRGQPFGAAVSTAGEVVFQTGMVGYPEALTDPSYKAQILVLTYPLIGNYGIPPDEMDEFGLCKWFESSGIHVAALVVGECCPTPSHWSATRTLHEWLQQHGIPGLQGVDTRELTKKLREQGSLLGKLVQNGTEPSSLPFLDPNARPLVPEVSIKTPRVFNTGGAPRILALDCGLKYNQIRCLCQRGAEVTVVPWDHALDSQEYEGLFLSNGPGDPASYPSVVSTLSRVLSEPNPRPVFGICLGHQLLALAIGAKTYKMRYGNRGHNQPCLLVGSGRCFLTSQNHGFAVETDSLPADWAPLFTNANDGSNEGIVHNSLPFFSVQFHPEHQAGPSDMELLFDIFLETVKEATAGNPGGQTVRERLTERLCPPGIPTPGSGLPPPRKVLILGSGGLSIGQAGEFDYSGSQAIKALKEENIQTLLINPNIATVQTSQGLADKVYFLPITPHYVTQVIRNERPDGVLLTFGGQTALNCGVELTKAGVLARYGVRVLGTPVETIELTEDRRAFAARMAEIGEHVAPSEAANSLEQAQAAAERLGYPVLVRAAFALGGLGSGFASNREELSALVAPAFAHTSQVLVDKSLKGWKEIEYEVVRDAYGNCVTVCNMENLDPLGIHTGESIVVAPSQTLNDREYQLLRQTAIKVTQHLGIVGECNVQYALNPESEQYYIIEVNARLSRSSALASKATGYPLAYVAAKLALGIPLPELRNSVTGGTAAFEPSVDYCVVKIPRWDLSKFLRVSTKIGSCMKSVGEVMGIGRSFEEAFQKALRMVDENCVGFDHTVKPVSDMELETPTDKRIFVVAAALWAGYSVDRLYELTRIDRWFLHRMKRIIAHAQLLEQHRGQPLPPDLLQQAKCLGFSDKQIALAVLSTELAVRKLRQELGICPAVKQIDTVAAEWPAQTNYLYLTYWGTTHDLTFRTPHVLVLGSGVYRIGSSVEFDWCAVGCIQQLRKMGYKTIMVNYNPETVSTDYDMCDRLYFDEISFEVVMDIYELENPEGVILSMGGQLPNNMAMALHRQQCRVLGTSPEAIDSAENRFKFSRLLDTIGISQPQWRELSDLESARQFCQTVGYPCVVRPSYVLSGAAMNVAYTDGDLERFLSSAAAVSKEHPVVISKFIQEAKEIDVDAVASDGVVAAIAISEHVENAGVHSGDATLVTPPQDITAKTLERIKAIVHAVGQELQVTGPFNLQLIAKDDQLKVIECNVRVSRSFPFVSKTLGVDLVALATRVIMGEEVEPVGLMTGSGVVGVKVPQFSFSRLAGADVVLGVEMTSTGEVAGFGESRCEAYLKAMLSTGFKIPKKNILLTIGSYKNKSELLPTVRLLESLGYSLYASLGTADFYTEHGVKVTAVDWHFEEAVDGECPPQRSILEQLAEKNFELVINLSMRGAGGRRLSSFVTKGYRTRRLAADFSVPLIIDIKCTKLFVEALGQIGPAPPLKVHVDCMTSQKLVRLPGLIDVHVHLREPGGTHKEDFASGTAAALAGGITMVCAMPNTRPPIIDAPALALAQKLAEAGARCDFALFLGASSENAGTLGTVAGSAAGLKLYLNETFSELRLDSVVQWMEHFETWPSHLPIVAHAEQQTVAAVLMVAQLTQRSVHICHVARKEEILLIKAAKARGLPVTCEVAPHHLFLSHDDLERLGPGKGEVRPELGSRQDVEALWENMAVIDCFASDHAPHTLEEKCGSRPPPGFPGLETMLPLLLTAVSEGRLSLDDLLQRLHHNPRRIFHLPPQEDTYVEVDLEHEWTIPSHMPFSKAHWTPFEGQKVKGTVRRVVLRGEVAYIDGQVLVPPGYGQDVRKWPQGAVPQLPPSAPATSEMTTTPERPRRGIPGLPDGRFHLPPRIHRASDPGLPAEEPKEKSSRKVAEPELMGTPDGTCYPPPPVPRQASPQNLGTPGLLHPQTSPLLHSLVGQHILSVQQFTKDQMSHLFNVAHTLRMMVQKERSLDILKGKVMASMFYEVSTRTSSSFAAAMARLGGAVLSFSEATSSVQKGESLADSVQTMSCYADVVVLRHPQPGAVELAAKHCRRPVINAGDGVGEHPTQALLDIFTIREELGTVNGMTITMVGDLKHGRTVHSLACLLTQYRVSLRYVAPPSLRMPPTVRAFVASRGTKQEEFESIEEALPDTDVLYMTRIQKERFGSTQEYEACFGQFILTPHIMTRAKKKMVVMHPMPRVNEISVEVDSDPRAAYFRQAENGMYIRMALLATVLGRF
Sequence of UniProt Q99627 (Q99627 whole entry, looked up): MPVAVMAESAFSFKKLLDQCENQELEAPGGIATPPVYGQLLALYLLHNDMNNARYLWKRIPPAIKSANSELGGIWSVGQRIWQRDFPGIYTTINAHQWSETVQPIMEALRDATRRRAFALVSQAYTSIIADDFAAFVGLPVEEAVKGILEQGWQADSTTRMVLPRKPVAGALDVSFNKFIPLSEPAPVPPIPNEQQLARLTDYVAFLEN
Sequence of UniProt A6NHX0 (A6NHX0 whole entry, looked up): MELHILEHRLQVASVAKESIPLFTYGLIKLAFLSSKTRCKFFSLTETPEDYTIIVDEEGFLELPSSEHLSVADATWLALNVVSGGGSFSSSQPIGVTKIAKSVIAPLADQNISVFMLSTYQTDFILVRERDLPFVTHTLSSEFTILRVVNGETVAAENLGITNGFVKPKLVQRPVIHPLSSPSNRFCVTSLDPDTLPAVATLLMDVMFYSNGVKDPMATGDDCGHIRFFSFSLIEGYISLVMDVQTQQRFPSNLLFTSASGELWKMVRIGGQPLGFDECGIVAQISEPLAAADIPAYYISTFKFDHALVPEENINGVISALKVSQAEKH
Sequence of UniProt Q16630 (Q16630 whole entry, looked up): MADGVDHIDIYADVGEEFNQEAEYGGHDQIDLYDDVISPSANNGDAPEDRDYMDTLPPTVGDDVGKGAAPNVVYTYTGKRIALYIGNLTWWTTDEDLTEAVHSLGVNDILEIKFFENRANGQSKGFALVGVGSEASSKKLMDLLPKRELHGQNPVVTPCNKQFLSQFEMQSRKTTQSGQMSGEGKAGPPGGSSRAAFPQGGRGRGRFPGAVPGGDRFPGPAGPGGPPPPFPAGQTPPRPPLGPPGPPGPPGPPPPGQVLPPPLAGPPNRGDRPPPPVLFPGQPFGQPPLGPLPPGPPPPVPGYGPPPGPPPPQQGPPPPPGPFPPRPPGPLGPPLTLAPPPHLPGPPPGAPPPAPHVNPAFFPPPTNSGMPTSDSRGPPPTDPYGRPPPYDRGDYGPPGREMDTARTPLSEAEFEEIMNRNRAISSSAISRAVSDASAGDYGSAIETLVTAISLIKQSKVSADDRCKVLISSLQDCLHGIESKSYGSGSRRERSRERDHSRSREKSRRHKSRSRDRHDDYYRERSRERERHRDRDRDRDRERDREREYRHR
Sequence of UniProt Q8IWV2 (Q8IWV2 whole entry, looked up): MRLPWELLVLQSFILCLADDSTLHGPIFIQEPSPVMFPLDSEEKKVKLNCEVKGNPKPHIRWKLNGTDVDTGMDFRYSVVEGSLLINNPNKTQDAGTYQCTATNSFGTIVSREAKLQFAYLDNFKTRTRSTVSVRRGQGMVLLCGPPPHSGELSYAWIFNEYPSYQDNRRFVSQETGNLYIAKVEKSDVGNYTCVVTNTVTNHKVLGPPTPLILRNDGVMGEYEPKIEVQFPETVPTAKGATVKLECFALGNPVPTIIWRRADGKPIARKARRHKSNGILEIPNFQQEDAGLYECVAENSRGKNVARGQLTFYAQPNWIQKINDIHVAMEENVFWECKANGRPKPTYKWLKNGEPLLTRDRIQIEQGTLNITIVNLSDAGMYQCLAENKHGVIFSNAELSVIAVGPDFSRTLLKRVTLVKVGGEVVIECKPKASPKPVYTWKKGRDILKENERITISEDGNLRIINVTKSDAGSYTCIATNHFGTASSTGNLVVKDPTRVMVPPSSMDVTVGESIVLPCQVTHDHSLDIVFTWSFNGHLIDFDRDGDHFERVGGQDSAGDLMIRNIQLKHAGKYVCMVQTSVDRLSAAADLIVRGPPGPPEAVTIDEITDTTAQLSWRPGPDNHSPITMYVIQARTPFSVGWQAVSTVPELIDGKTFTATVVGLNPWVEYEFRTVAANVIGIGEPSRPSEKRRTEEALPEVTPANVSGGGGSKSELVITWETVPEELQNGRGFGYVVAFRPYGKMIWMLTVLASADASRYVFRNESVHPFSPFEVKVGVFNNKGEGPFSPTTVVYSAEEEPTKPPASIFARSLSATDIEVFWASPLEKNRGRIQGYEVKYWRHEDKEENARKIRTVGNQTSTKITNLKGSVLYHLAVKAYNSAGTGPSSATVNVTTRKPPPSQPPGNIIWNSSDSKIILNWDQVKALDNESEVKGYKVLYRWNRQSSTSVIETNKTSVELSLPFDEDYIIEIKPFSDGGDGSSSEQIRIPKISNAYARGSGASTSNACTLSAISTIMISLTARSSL
Sequence of UniProt Q96G28 (Q96G28 whole entry, looked up): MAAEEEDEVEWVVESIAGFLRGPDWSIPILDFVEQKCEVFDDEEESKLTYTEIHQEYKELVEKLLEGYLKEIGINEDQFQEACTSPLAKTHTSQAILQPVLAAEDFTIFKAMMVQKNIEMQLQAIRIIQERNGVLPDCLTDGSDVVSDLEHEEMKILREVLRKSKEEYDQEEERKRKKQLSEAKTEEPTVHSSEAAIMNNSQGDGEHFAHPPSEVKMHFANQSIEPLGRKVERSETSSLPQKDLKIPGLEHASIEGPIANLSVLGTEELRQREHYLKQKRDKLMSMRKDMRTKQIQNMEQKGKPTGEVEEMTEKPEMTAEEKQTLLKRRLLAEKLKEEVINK
Sequence of UniProt P48729 (P48729 whole entry, looked up): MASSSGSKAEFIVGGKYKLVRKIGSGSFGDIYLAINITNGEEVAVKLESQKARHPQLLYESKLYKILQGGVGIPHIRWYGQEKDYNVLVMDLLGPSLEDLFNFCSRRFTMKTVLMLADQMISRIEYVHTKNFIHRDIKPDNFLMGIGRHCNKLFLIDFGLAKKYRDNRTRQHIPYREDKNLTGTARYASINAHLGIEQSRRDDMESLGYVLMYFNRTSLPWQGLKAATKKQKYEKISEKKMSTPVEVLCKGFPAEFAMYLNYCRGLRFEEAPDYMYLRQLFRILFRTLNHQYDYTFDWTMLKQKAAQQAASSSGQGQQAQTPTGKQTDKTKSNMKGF

| Target | log2 fold change [1] | log2 fold change [2] | log2 fold change [3] | log2 fold change [4] | log2 fold change [5] |
| --- | --- | --- | --- | --- | --- |
| CETN2 (UniProt P41208) | 0.027 | 0.046 | -0.012 | 0.06 | 0.08 |
| CLN3 (UniProt Q13286) | 0.005 | -0.032 | -0.315 | -0.119 | 0.087 |
| CAD (UniProt P27708) | -0.115 | 0.048 | -0.019 | -0.005 | -0.033 |
| CEMIP2 (UniProt Q9UHN6) | -0.03 | -0.017 | 0.08 | -0.04 | 0.081 |
| CHCHD2 (UniProt Q9Y6H1) | -0.016 | 0.082 | -0.007 | -0.065 | -0.011 |
| CFAP36 isoform 2 (UniProt Q96G28) | -0.042 | 0.01 | 0.383 (active) | -0.009 | -0.158 |
| COPS8 (UniProt Q99627) | 0.002 | 0.086 | 0.039 | -0.123 | -0.014 |
| CSNK1A1 (UniProt P48729) | 0.048 | 0 | 0.008 | 0.046 | 0.02 |
| CHST11 (UniProt Q9NPF2) | 0.018 | -0.061 | 0.055 | 0.007 | -0.139 |
| CASTOR2 (UniProt A6NHX0) | 0.056 | 0.078 | 0.039 | -0.065 | -0.016 |
| CNTN4 (UniProt Q8IWV2) | 0.093 | 0.154 | 0.103 | -0.075 | -0.106 |
| CPSF6 isoform 2 (UniProt Q16630) | 0.036 | -0.038 | 0.048 | 0.02 | -0.016 |
